Source: PubChem
Methyltransferases – Primary Screen for Target Class Profiling of Small Molecule Inhibitors of Methyltransferases; purified enzyme, MTase-Glo SAH luminescence; active compounds read low; calls only at 40 µM; AID 1745853, 2022; 25,000 tested, 3.9% active; call rule not given here
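Each enzyme was assayed with SAM and its substrate. SAH formation detected by MTase-Glo luminescence; single-point 40 uM screen[…].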
MTase-Glo ctr – counter-screen for methyltransferase inhibitors: coupling enzymes without methyltransferase. shares compounds with Methyltransferases. 180 tested, 6% active. Potency, µM (titrated, usually from 57.3 µM), usual class: inhibitors. MTase-Glo coupled enzymes, SAH conversion luminescence, no MTase; active = well fitted inhibition curve with a large enough effect; inconclusive = small, poorly fitted or top-dose-only effect
Calls only. Many of the other results were omitted from the sample, so hits are more common in it than they were.

`CC1(C(=O)NC2CCCCCCC2)Cn2c(ccc2-c2ccco2)C(=O)N1CC1CCCO1` (centres undefined) gave Methyltransferases inactive.
`COCCn1ccc2c(C3=CCOCC3)nc(-c3cccc4[nH]ccc34)cc21` gave Methyltransferases active and MTase-Glo ctr inactive.
For Cc1ccc2nc(CN(C)C(=O)C3CCC(=O)N(C4CCCCCC4)C3)[nH]c2c1 (centres undefined) the results were Methyltransferases active and MTase-Glo ctr inactive.
For Cc1nn(-c2ccccc2)c2c1C(C)N(C1CCN([S+](=O)([O-])c3c(C)noc3C)C1)C2=O (centres undefined) the results were Methyltransferases inactive.
Screening C=C1C(=O)OC2CC(C)=C(C(C)CCCO[C@@H]3O[C@H](CO)[C@@H](O)[C@H](O)[C@H]3O)C(O)C12 (some centres undefined) returned Methyltransferases inactive.
`Cc1ccc(Cn2c(=O)c3ccc(C(=O)NCC(C)C)cc3n3c(=O)n(Cc4ccccc4F)nc23)cc1` gave Methyltransferases inactive.
`CCCSCCCN1C(=O)c2cc3sc(CC)cc3n2CC1(C)C(=O)NC1CCCCC1` (centres undefined) gave Methyltransferases inactive.
For COc1ccccc1CC(=O)N1CCCc2ncc(C(=O)Nc3cccc(Cl)c3)cc21 the results were Methyltransferases active and MTase-Glo ctr inactive.
Screening O=C(Nc1ncc([N+](=O)[O-])s1)c1ccccc1O returned Methyltransferases inactive.
C=C1C(=O)OC2CC(COC(=O)C(C)C)=C(C(C)CCCOC(C)=O)[C@@H](OC(C)=O)C12 (some centres undefined) was read as Methyltransferases inactive.
Screening Cc1cccc(Cn2nc3n(C(C)C)c(=O)c4ccc(C(=O)NC5CCCCC5)cc4n3c2=O)c1 returned Methyltransferases inactive.
`CC1(C(=O)NCc2ccccc2)Cn2cnc(C(=O)N3CCc4ccccc43)c2C(=O)N1C1CC1` (centres undefined) gave Methyltransferases inactive.
Screening CN(C)c1ccc(CN2C(=O)c3ccc(-c4ccco4)n3CC2(C)C(=O)NCc2ccc(Cl)cc2)cc1 (centres undefined) returned Methyltransferases inactive.
`O=C(NCCN1CCN(c2cccc3ccc(O)cc23)CC1)c1ccc(F)cc1` gave Methyltransferases inactive.
For O=C(Nc1cccc(F)c1)N1CCn2cccc2C1Cc1ccccc1 (centres undefined) the results were Methyltransferases inactive.
CCn1c(=O)n(CC)c2cc(S(=O)(=O)Nc3ccc(F)c(F)c3)ccc21 was read as Methyltransferases inactive.
For COc1ccccc1-c1[nH]nc2ncc(C(=O)NCC3CC3)nc12 the results were Methyltransferases active and MTase-Glo ctr inactive.
Screening CCOc1ccc(S(=O)(=O)NCCn2c(C(F)(F)F)nc3ccccc32)cc1 returned Methyltransferases inactive.
`C/C=C(\C)C(=O)O[C@H]1C=CC(=O)O[C@H]1/C=C/[C@@H](O)[C@H](C)O` gave Methyltransferases inactive.
For CN1CCc2cc(NC(=O)Nc3cccnc3)ccc21 the results were Methyltransferases inactive.
`CC(C)Cn1c(=O)c2cc(F)ccc2n2c(SCC(=O)Nc3ccccc3F)nnc12` gave Methyltransferases inactive.
Screening CCC(C)NC(=O)c1ccc2c(=O)n(C)c3nnc(SCc4cccc(F)c4)n3c2c1 (centres undefined) returned Methyltransferases inactive.
`COc1ccccc1CNC(=O)C1(C)Cn2nc(-c3ccccc3)cc2C(=O)N1c1cccc(Cl)c1C` (centres undefined) gave Methyltransferases inactive.
CC1CCN(CCCNC(=O)C2CCc3sc(C(=O)N4CCCC4)cc3C2)CC1 (centres undefined) was read as Methyltransferases active and MTase-Glo ctr inactive.
CCOC(=O)c1cc2n(n1)CC(C)(C(=O)NCCC(C)C)N(c1ccc3c(c1)OCO3)C2=O (centres undefined) was read as Methyltransferases inactive.
Screening COc1cccc(NC(=O)c2cc3n(n2)CC(C)(C(=O)NC2CCCCCC2)N(C)C3=O)c1 (centres undefined) returned Methyltransferases inactive.
Cc1cc2c(cc3n2CC(C)(C(=O)NC2CCCCCCC2)N(Cc2cccc(F)c2)C3=O)o1 (centres undefined) was read as Methyltransferases inactive.
`Cn1nnc2cc(CNC(=O)c3cccnc3)ccc21` gave Methyltransferases inactive.
COc1ccc2[nH]c(CNc3cc(C4CC(N)C4)nc(C)n3)cc2c1 (centres undefined) was read as Methyltransferases active and MTase-Glo ctr inactive.
For COc1ccccc1NC(=O)c1sc(=S)n2c1[nH]c(=O)c1cc(Cl)ccc12 the results were Methyltransferases inactive.
`CC(C)CCNC(=O)C1c2c(n(C)c3ccccc23)SCC(=O)N1c1cccc(C(F)(F)F)c1` (centres undefined) gave Methyltransferases inactive.
`COc1ccc(NC(=O)CCc2ccnc(N3CCCC3)c2)c(OC)c1` gave Methyltransferases active and MTase-Glo ctr inactive.
For O=C(CCc1nnn2c1CN(Cc1cn[nH]c1-c1ccc(F)cc1)CC2)N1CCCC1 the results were Methyltransferases inactive.
`COc1cc2c(cc1CN1CCC3(CCCNC3)C1)OCCCO2` (centres undefined) gave Methyltransferases inactive.
Screening FC(F)(F)c1cccc(-c2nccn3c(C4CN(Cc5ccc6cn[nH]c6c5)C4)ncc23)c1 returned Methyltransferases active and MTase-Glo ctr inactive.
For Cc1cccc(N2C(=O)c3cc4occc4n3CC2(C)C(=O)NC2CCCCC2)c1C (centres undefined) the results were Methyltransferases inactive.
CCN(CCCNC(=O)CCc1nnc2n(CCC(C)C)c(=O)c3ccccc3n12)c1cccc(C)c1 was read as Methyltransferases inactive.
COC(=O)c1cc2n(n1)CC(C)(C(=O)NC1CCCC1)N(Cc1ccccc1OC)C2=O (centres undefined) was read as Methyltransferases inactive.
`COc1ccc(-c2nc(-c3ccc(S(=O)(=O)N4CCCCC4)cc3)no2)cc1OC` gave Methyltransferases inactive.
For CSc1ccc(CN2C(=O)c3cc(-c4ccccc4)nn3CC2(C)C(=O)NCc2ccccc2)cc1 (centres undefined) the results were Methyltransferases inactive.
Screening Cc1ccc(C(=O)Cn2nc3n(Cc4ccccc4)c(=O)c4ccccc4n3c2=O)cc1 returned Methyltransferases inactive.
For C[C@@H]1O[C@@H](OC[C@H]2O[C@@H](OCCc3ccccc3)[C@H](O)[C@@H](O)[C@@H]2O)[C@H](O)[C@H](O)[C@H]1O the results were Methyltransferases inactive.
For CC1(C(=O)NC2CCCCCC2)Cn2c(cc3occc32)C(=O)N1Cc1ccc(Cl)cc1 (centres undefined) the results were Methyltransferases inactive.
For CC(C)NC(=O)c1ccc2c(=O)n(C(C)C)c3nn(CC(=O)N(C)c4ccccc4)c(=O)n3c2c1 the results were Methyltransferases inactive.
Screening O=C(NCc1cccc(F)c1)c1nc2c(o1)CCN(CC1CCCC1)CC2 returned Methyltransferases active and MTase-Glo ctr inactive.
`COc1cccc(OCCCN)c1-c1cc(Nc2cnc(C#N)cn2)n[nH]1` gave Methyltransferases inactive.
COC(=O)C(C)(N)Cc1ccc(O)cc1 (centres undefined) was read as Methyltransferases inactive.
Cc1ccccc1CCN1C(=O)c2ccc(-c3ccco3)n2CC1(C)C(=O)NC1CCCCC1 (centres undefined) was read as Methyltransferases inactive.
CC(C)c1nccn1CCCNC(=O)c1ccc(-c2cccc(F)c2)nc1 was read as Methyltransferases active and MTase-Glo ctr inactive.
